# Screening results (PubChem BioAssay)
# Hits are enriched below; roughly 6.9% of the tested compounds scored in any of these assays.
# Vif-A3G inh: qHTS for Inhibitors of Vif-A3G Interactions: qHTS; Potency, µM (titrated, usually from 46.1 µM), for the others: at the top dose activity, negative = active, actives largely listed as inhibitors; HeLa A3G-eYFP + Vif (tagged APOBEC3G with the HIV-1 protein that degrades it), YFP fluorescence, overnight; AID 602310, 2012; 410,000 tested, 0.076% active; DNA dC->dU-editing enzyme APOBEC-3G (Homo sapiens), Q9HC16; also: potency is read from the fitted curve at half-maximal effect; % is scaled to controls: 0 for no effect and ±100 for the full control effect; nearly all actives have a fitted effect of over 60% in size
# Target sequence (Q9HC16 whole entry, looked up): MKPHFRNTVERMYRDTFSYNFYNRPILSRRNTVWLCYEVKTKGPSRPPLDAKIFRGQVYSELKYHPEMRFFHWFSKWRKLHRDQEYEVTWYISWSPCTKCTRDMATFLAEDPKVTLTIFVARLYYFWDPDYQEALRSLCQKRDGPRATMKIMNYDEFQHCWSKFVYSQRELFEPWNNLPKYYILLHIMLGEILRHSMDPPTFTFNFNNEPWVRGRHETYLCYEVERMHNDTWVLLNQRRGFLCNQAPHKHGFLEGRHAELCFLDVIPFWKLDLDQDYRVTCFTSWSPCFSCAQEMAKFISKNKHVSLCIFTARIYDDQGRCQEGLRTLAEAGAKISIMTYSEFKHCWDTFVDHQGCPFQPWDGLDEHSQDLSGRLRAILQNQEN
#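 HeLa cells stably expressing Vif and C-terminally eYFP-tagged A3G, seeded overnight at 37 deg C, then exposed to compound by pintool overnight at 37 deg C. Rise in yellow fluorescence (Ex 488/Em 500-530, Acumen) marks blocked Vif-driven A3G degradation.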
# SW480 rerep: A quantitative high throughput screen for small molecules that induce DNA re-replication in SW480 colon adenocarcinoma cells; SW480 DNA re-replication, Hoechst DNA content imaging, 48 h; Potency, µM (doses to about 46.1 µM), for the others: at the top dose re-replication activation, hits mostly activators; 340,000 tested, 1.8% active; also: potency is read from the fitted curve at half-maximal effect; % of control where 0% means no effect; nearly all actives have a fitted effect of over 55% in size
#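 Image-based read-out: total Hoechst fluorescence of nuclei (405 nm excitation, 500-530 nm emission), with hits raising the fraction of high-intensity nuclei. SW480 colon cells incubated 48 hr with compounds at 37 C.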
# Vif-APOBEC3F blk: qHTS for Inhibitors of Vif-A3F Interactions: qHTS; HeLa A3F-eYFP + Vif (tagged APOBEC3F with the HIV-1 protein that degrades it), YFP fluorescence increase; Potency, µM (top dose mostly 46.1 µM), for the others: at the highest dose activity, negative = active; 390,000 tested, 0.2% active; AID 602313, 2012; also: potency is read from the fitted curve at half-maximal effect; % of control where 0% means no effect; nearly all actives have a fitted effect of over 65% in size
#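 Fluorescence increase (Ex 488/Em 500-530) after overnight compound treatment at 37 deg C flags inhibition of Vif-driven A3F-eYFP loss in stable HeLa A3F-eYFP/Vif cells seeded overnight beforehand.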
# IL1B secr inh: qHTS for Inhibitors of Inflammasome Signaling: IL-1-beta AlphaLISA Primary Screen; THP-1 LPS/ATP IL-1B secretion, AlphaLISA, 16 h; hits give low values; activity change, % at 57.5 µM; 360,000 tested, 4.7% active; in the data active = activity change below about -50%; inconclusive = mostly about -30% to -49%; also: % is scaled to controls: 0 for no effect and ±100 for the full control effect
#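 THP-1 cells pretreated 1 hr with compounds (up to 57.5 uM final), then stimulated with LPS (250 ng/mL final) plus ATP (1.25 mM final); secreted IL-1B measured by AlphaLISA after 16 hr, decreased signal indicating inhibition.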
# MCF10A rerep: A quantitative high throughput screen for small molecules that induce DNA re-replication in MCF 10a normal breast cells | 350,000 tested, 2.9% active | Potency, µM (series often up to 46.1 µM), without a hit: at the highest dose activity, positive = re-replication, usual class: activators | MCF 10A DNA re-replication, Hoechst nuclear intensity, 48 h; also: potency is read from the fitted curve at half-maximal effect; % of control where 0% means no effect; nearly all actives have a fitted effect of over 50% in size
# Giardia killer: Small Molecules that selectively kill Giardia lamblia: qHTS; activity change, % at 7.66 µM, hits read low; Giardia lamblia trophozoite viability; 340,000 tested, 0.15% active; in the data active = activity change below about -80%; inconclusive = between about -30% and that limit;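 also: parasites exposed to compound for two days anaerobically before the ATP read; % is scaled to controls: 0 for no effect and ±100 for the full control effect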
#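 Each well holds 100 Giardia trophozoites and compound. After two days (48 hrs) at 37 deg C in anaerobic conditions, ATP is quantified by luminescence.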
# * hit, by the source's call; ? = inconclusive; . = not tested or not shown. Unless noted, calls follow the shape of the dose curve; as a rule, active = well fitted curve in the direction sought with a large enough effect; inconclusive = small, poorly fitted or top-dose-only effect, or another doubt; inactive = no such curve, though single readings can be large; an effect the other way counts as inactive or inconclusive.
SMILES,Vif-A3G inh,SW480 rerep,Vif-APOBEC3F blk,IL1B secr inh,MCF10A rerep,Giardia killer
COC(=O)c1ccc(C2CC(=O)Nc3c2c(C)nn3-c2nc(C)cc(C)n2)cc1 (centres undefined),3.4%,.,0.1%,.,.,.
Cc1cccc(NS(=O)(=O)c2ccc(NC(=O)CN(c3cc([N+](=O)[O-])ccc3C)S(C)(=O)=O)cc2)c1,-8.2%,18.4µM*,-19.9%,?,?,0.3
COc1cc(NC(=S)NC(=O)C(C)C)ccc1NC(=O)c1cc2ccccc2o1,-0.1%,?,10.5%,9.2,8.2µM*,-0.7
CCCCCCC(=O)N1C/C=C\C(c2ccc(OC)cc2)N(Cc2ccc(F)cc2)C(=O)C1Cc1ccccc1 (centres undefined),-1.4%,.,.,.,.,12.6
CS(=O)(=O)c1sc2nc(-c3cccs3)cc(-c3ccccc3)c2c1N,3.1%,?,-4.7%,-71.5*,18.4µM*,-4.2
CCOC(=O)C(=O)c1csc(NC(=O)CCSc2ccc(C)cc2)n1,0.4%,3.0%,8.1%,11.9,0.581µM*,-5.7
COc1c(C)cccc1C(=O)Nc1ccc(N2CCN(C(=O)c3ccccc3C)CC2)cc1,-5.2%,?,3.8%,-105.5*,-9.8%,-19.7
O=c1ccsc2ccccc12,-0.5%,0.6%,-32.7%,0.6,6.3%,31.2
C[Se]CC[C@H](N)C(=O)O,.,-2.7%,.,.,-4.9%,.
CC(=O)Cc1nsc(NC(=O)c2ccc(F)cc2)n1,-0.9%,1.8%,11.7%,0.2,-2.8%,-7.8
Cc1ccccc1-n1ncc2c(SCC(=O)NCc3cccs3)ncnc21,-23.5%,20.6µM*,-3.1%,11.0,12.6µM*,14.3
O=C1c2ccc3c4c(ccc(c24)C(=O)N1CCCCO)C(=O)N(CCCCO)C3=O,-25.0%,?,-18.8%,-71.8*,?,?
O=S(=O)(NCCc1nnc2ccc(SCc3ccccc3Cl)nn12)c1ccccc1,2.6%,.,2.4%,.,.,.
CC(=O)NCCc1nc2cc(NC(=O)c3ccccc3C)ccc2n1C,0.6%,-2.2%,3.7%,0.0,0.581µM*,-25.1
Cc1cc2n(n1)CCCN2C(=O)Nc1ccc(Cl)cc1,?,.,0.5%,.,.,.
O=C(Nc1ccc2c(c1)CCCN2C(=O)c1cccs1)c1ccccc1Cl,-12.7%,.,4.0%,.,.,.
O=c1c2c([N+](=O)[O-])cc([N+](=O)[O-])cc2sn1Cc1ccccc1,-7.3%,?,4.5%,-105.1*,?,20.5
O=C(Nc1nnc(SCc2ccc(F)cc2)s1)c1ccccn1,-19.9%,13µM*,?,0.0,?,4.7
CC(C)CCNC(=O)C(c1ccc(O)cc1)N(Cc1cccs1)C(=O)C1COc2ccccc2O1 (centres undefined),-9.1%,?,5.8%,-73.2*,?,-15.2
O=C(Nc1ccccc1)OCCCCOC(=O)Nc1ccccc1,-3.6%,-3.0%,?,-0.5,3.2%,15.8
Cc1ccccc1OCC(=O)NCC(=O)OCC(=O)c1ccc2c(c1)CCCC2,0.7%,.,.,.,.,-4.5
Nc1c(N(CCC2=CCCCC2)C(=O)c2ccc([N+](=O)[O-])o2)c(=O)[nH]c(=O)n1Cc1ccccc1,-15.8%,?,22.4µM*,-17.4,?,0.5
CN(CCC1CCCCO1)C(=O)c1cc(COc2ccc(F)cc2F)on1 (centres undefined),0.9%,6.1%,-1.6%,10.6,0.3%,24.1
OCC1(Cc2ccc(Cl)cc2)CCN(Cc2ccc(F)c(F)c2)CC1,-0.6%,?,-20.1%,?,?,11.2
O=S(=O)(c1ccccc1C(F)(F)F)N1CCN(c2nc(-c3ccccc3)nc3ccccc23)CC1,-1.9%,.,.,.,.,5.4
